This is part of a sample that, as a whole, favours compounds with a hit. Of some 83,000 tested, about 20% had one in any assay.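 A percent growth of 40 corresponds to 60% growth inhibition; 0 means no net growth; -100 means all cells died. Active threshold: below 10.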 A number with no mark means an inactive call. Calls of active or inactive are those of the source.

Some test systems named below: DU-145 prostate; K-562 leukemia; MALME-3M melanoma; MDA-MB-231 breast; RXF 393 renal; SF-268 CNS; SF-295 CNS; SF-539 CNS; UACC-257 melanoma; M14 melanoma; HCT-15 colon; HT29 colon; SNB-75 CNS; SNB-19 CNS; U251 CNS; PC-3 prostate; SK-MEL-5 melanoma; UACC-62 melanoma; LOX IMVI melanoma; SK-MEL-28 melanoma.
Holding throughout (assay): NCI-60 one-dose screen, 48 h (100 = growth as untreated, 0 = no growth, -100 = all killed)
Common to all, as to details: 10 µM unless noted

In the case of `O=C1Nc2ccccc2C1(c1c[nH]c2ccccc12)c1c[nH]c2ccccc12`, the growth with DU-145 prostate was 29.6%; in the test on K-562 leukemia it was 42.9%; in the test on MALME-3M melanoma, 81.8%; in the test on MDA-MB-231 breast it was 49%; in the test with RXF 393 renal, -53% (active); in the test on SF-268 CNS, 53.2%. Also, the growth in the test on SF-295 CNS was 86.3%; in the test with SF-539 CNS it was 47.1%; in the test with UACC-257 melanoma, 94.6%; in the test with M14 melanoma, 66%; in the test on HCT-15 colon, 32.2%; in the test with HT29 colon, 53.3%. The growth in the test on SNB-75 CNS is -12.9% (active); in the test with SNB-19 CNS, 81.5%; with U251 CNS it was 73.7%; in the test on PC-3 prostate it was -9.62% (active); in the test with SK-MEL-5 melanoma, 89.4%; in the test on UACC-62 melanoma, 70.3%. In addition, the growth in the test on LOX IMVI melanoma is 8.4% (active); in the test with SK-MEL-28 melanoma it was 108%.

On to `CCCCCCCCCCCCCCCCCCOc1ccccc1CC(=O)NCC[N+]1(C)CCCCC1`, for which the growth in the test on DU-145 prostate was 68.7%; in the test on K-562 leukemia, 34.2%; in the test with MALME-3M melanoma it was 44.9%; in the test on MDA-MB-231 breast, 36.6%; in the test on RXF 393 renal, 18.4%; in the test on SF-268 CNS, 34%. Further, the growth with SF-295 CNS is 90.2%; in the test with SF-539 CNS, 84%; in the test on UACC-257 melanoma, 88.3%; in the test with M14 melanoma, 68.3%; with HCT-15 colon it was 95.7%; in the test with HT29 colon, 12.8%. Moreover, the growth in the test on SNB-75 CNS is 61.4%; with SNB-19 CNS it was 36.7%; with U251 CNS it was 16.3%; in the test with PC-3 prostate, 8.74% (active); in the test with SK-MEL-5 melanoma, 82.1%; in the test with UACC-62 melanoma it was 44.6%. Further, the growth was 53.6% with LOX IMVI melanoma and 76.2% in the test on SK-MEL-28 melanoma.

Consider `COc1ccc(C(O)c2cc3c(N)c(C(=O)Nc4cccc(Cl)c4C)sc3nc2C)cc1` (centres undefined), for which the growth with DU-145 prostate was 3.08% (active); in the test on K-562 leukemia it was 6.61% (active); in the test on MALME-3M melanoma, 41.7%; in the test on MDA-MB-231 breast, 1.27% (active); in the test on RXF 393 renal, 33.7%; with SF-268 CNS, 13.2%. Besides, the growth in the test on SF-295 CNS is 17.4%; in the test on SF-539 CNS, -4.61% (active); in the test on UACC-257 melanoma it was 44.1%; with M14 melanoma, 7.3% (active); in the test with HCT-15 colon, 10.8%; in the test on HT29 colon it was -7.84% (active). The growth is -11.4% (active) in the test with SNB-75 CNS; 39% in the test on SNB-19 CNS; 11.1% with U251 CNS; 16.7% with PC-3 prostate; -53.7% (active) in the test on SK-MEL-5 melanoma; 24.6% in the test with UACC-62 melanoma. Moreover, in the test on SK-MEL-28 melanoma, the growth is 57.7%.

Regarding `C[n+]1ccc(CCc2c[nH]c3ccccc23)cc1`, the growth in the test on DU-145 prostate is 111%; in the test on K-562 leukemia it was 102%; in the test with MALME-3M melanoma it was 76.1%; with MDA-MB-231 breast, 92.7%; with RXF 393 renal it was 118%; in the test on SF-268 CNS, 94.4%. Moreover, the growth in the test with SF-295 CNS was 94.5%; with SF-539 CNS, 95.7%; in the test with UACC-257 melanoma, 104%; with M14 melanoma it was 95.1%; with HCT-15 colon it was 99.7%; with HT29 colon, 88.8%. Also, the growth with SNB-75 CNS was 74.6%; in the test on SNB-19 CNS, 102%; with U251 CNS it was 95.2%; with PC-3 prostate, 84%; in the test on SK-MEL-5 melanoma, 104%; in the test on UACC-62 melanoma it was 101%. For the same compound, the growth with LOX IMVI melanoma was 94.6%; with SK-MEL-28 melanoma it was 100%.

As to `N#Cc1c(Nc2ccc(N3CCOCC3)cc2)nc(SCC(=O)c2ccc(Br)cc2)nc1-c1ccccc1`, the growth in the test on DU-145 prostate was 106%; with K-562 leukemia, 99.3%; in the test with MALME-3M melanoma, 111%; in the test with MDA-MB-231 breast, 109%; with RXF 393 renal, 126%; in the test with SF-268 CNS, 103%. The growth is 104% in the test on SF-295 CNS; 98.7% with SF-539 CNS; 102% with UACC-257 melanoma; 97.3% in the test on M14 melanoma; 103% with HCT-15 colon; 98.3% in the test on HT29 colon. The growth in the test with SNB-75 CNS was 97.7%; in the test with SNB-19 CNS, 117%; with U251 CNS, 101%; in the test with PC-3 prostate, 86.1%; in the test on SK-MEL-5 melanoma it was 102%; in the test on UACC-62 melanoma, 104%. Further, the growth in the test on LOX IMVI melanoma was 100%; with SK-MEL-28 melanoma it was 104%.

As to `NS(=O)(=O)c1ccc(-c2cc(-c3nnc(SCC(=O)Nc4ccc(C(=O)/C=C/c5ccc(Cl)cc5)cc4)n3-c3ccccc3)c3ccccc3n2)cc1`, the growth is 95.7% in the test on DU-145 prostate; 84.4% in the test with K-562 leukemia; 101% in the test on MALME-3M melanoma; 90.8% in the test on MDA-MB-231 breast; 93% in the test on RXF 393 renal; 74.8% with SF-268 CNS. Moreover, the growth is 101% in the test with SF-295 CNS; 92.3% in the test with SF-539 CNS; 104% in the test on UACC-257 melanoma; 97.7% with M14 melanoma; 94.7% with HCT-15 colon; 94.9% in the test on HT29 colon. The growth was 54% in the test on SNB-75 CNS; 86.8% in the test with SNB-19 CNS; 81.1% in the test on U251 CNS; 79.8% with PC-3 prostate; 92.8% in the test with SK-MEL-5 melanoma; 71% in the test with UACC-62 melanoma. Also, the growth was 88% in the test with LOX IMVI melanoma and 97% with SK-MEL-28 melanoma.

As for `NS(=O)(=O)c1ccc(C(=O)NN2C(=O)c3c(Br)c(Br)c(Br)c(Br)c3C2=O)cc1`, the growth was 103% with DU-145 prostate; 102% in the test with K-562 leukemia; 98.7% with MALME-3M melanoma; 101% with MDA-MB-231 breast; 110% in the test with RXF 393 renal; 95.5% in the test with SF-268 CNS. The growth with SF-295 CNS was 98.2%; with SF-539 CNS, 96.9%; in the test with UACC-257 melanoma, 100%; in the test with M14 melanoma it was 98.9%; in the test on HCT-15 colon, 99.5%; with HT29 colon it was 109%. Moreover, the growth with SNB-75 CNS was 77.8%; in the test with SNB-19 CNS it was 101%; with U251 CNS, 98%; with PC-3 prostate, 100%; in the test on SK-MEL-5 melanoma it was 103%; with UACC-62 melanoma, 99.5%. The figures for the growth in the test with LOX IMVI melanoma and in the test on SK-MEL-28 melanoma were 95.1% and 109%, respectively.

Take `O=C(CCSc1nnc2n(Cc3ccccc3)c(=O)c3c4c(sc3n12)CCCC4)N1CCN(c2ccccc2)CC1`: the growth in the test on DU-145 prostate is 111%; in the test on K-562 leukemia, 113%; with MALME-3M melanoma, 95.4%; in the test on MDA-MB-231 breast it was 109%; with RXF 393 renal, 108%; in the test on SF-268 CNS it was 93%. Moreover, the growth with SF-295 CNS was 96%; with SF-539 CNS it was 100%; in the test on UACC-257 melanoma, 101%; in the test on M14 melanoma it was 96.2%; in the test on HCT-15 colon, 96.9%; with HT29 colon it was 93.7%. The growth in the test with SNB-75 CNS is 93.5%; in the test with SNB-19 CNS, 99.8%; in the test on U251 CNS, 106%; in the test with PC-3 prostate, 102%; with SK-MEL-5 melanoma it was 99.9%; in the test with UACC-62 melanoma, 108%. Further, the growth in the test with LOX IMVI melanoma was 100%; in the test on SK-MEL-28 melanoma, 87.4%.

The values above are taken from PubChem BioAssay (NCI).
